High-throughput results (PubChem)
Most compounds without a hit are left out; they make up all but 1.1% or so of the library.
FadD28 FP inh: inhibitors of Mycobacterium tuberculosis FadD28 bisubstrate binding; inhibition, % at 12.5 µM; FadD28 bisubstrate probe binding, fluorescence polarization; 360,000 tested, 0.22% active; in the data active = inhibition above about 8.5%, passing the limit was not always enough; inconclusive = no clear call, values can overlap the other calls
PrP 5UTR inh: suppresses PrP 5' UTR mRNA reporter expression; cell-based PrP 5' UTR mRNA reporter, plate reader; 340,000 tested, 0.35% active; inhibition, % (test concentration not listed); AID 488862; in the data active = inhibition above about 52%; note: 0 = median of the neutral control wells
TcdB GH inh: TcdB glycohydrolase inhibition; P18177; TcdB glycohydrolase enzymatic assay, plate reader; inhibition, % at 9.99 µM; 350,000 tested, 0.24% active; AID 652162; in the data active = inhibition above about 10%
BioA inh: BioA (M. tuberculosis) enzyme inhibition; AID 602481; purified M. tuberculosis BioA enzyme, plate reader; inhibition, % at 9.99 µM; 360,000 tested, 0.096% active; in the data active = inhibition above about 40%; inconclusive = no clear call, values can overlap the other calls
PfHsp40 yeast: restores yeast growth despite PfHsp40 toxicity. growth rescue, % at 12.5 µM. 340,000 tested, 0.68% active. S. cerevisiae expressing PfHsp40, growth rescue, ATP luminescence; in the data active = growth rescue above about 28%, passing the limit was not always enough; inconclusive = no clear call, values can overlap the other calls;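 note: yeast W303a lacking pdr1 and pdr3 grown in galactose medium; growth measured after three days at 30 °C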
* = called active by the depositor.

For CCCCCC(O)CCCC(=O)O (centres undefined) the results were FadD28 FP inh -0.5, PrP 5UTR inh -15.3, TcdB GH inh 1.1, BioA inh -0.2 and PfHsp40 yeast inconclusive.
Screening Cc1c(C(=O)O)cccc1-c1ccc(/C=N/n2cnnc2)o1 returned FadD28 FP inh 0.6, PrP 5UTR inh -23.7, TcdB GH inh -0.3, BioA inh 1.3 and PfHsp40 yeast -0.4.
`CCOc1ccc(/C=N/n2nnnc2N)cc1OCC` gave FadD28 FP inh 0.4, PrP 5UTR inh -2.4, TcdB GH inh 0.1, BioA inh 0.3 and PfHsp40 yeast -0.5.
Screening COc1cc(C(=O)Nc2ccc(Br)cc2C(=O)c2cc(OC)c(OC)c(OC)c2)cc(OC)c1OC returned FadD28 FP inh -0.2, PrP 5UTR inh -6.1, BioA inh -0.7 and PfHsp40 yeast 0.9.
For Cc1ccc(NC(=O)c2cc3nc(C)cc(C)n3n2)cc1 the results were FadD28 FP inh -3.4, PrP 5UTR inh -70.5, BioA inh -1.0 and PfHsp40 yeast 47.5*.
Cc1c(C2(O)CCCCC2)[nH]c2cc(C(F)(F)F)ccc12 was read as FadD28 FP inh -1.0, PrP 5UTR inh -9.4, TcdB GH inh 3.7, BioA inh -0.9 and PfHsp40 yeast inconclusive.
For NNC(=S)Nc1cccc(-c2n[nH]c(=S)o2)c1 the results were FadD28 FP inh 9.5*, PrP 5UTR inh -9.7, TcdB GH inh 0.4, BioA inh 3.3 and PfHsp40 yeast 1.2.
Screening C[C@@H]1CN([C@H](C)CO)C(=O)CCCn2cc(nn2)CO[C@H]1CN(C)Cc1ccc(C(=O)Nc2ccccc2N)cc1 returned TcdB GH inh 0.5 and BioA inh -0.8.
Screening O=C(N/N=C/c1cc(Br)c(O)c(Br)c1O)c1ccc2c(c1)OCCO2 returned FadD28 FP inh 12.4*, PrP 5UTR inh -15.7, TcdB GH inh -0.2, BioA inh -0.7 and PfHsp40 yeast 152.1*.
`COc1ccc(C#Cc2ccc3c(c2)[C@]2(C(=O)N3)[C@H](C(=O)Nc3nc4ccccc4s3)[C@H]3C(=O)O[C@H](c4ccccc4)[C@H](c4ccccc4)N3[C@@H]2c2ccccc2OCCO)cc1` gave TcdB GH inh -1.2 and BioA inh -8.6.
`CSc1nc2ccc(NC(=O)c3cccs3)cc2s1` gave FadD28 FP inh -0.5, PrP 5UTR inh -55.2, TcdB GH inh 5.2, BioA inh -4.6 and PfHsp40 yeast 158.0*.
For O=C(CSc1ccc(-c2ccccn2)nn1)N1CCCCC1 the results were FadD28 FP inh -0.3, PrP 5UTR inh -35.5, TcdB GH inh -0.5 and PfHsp40 yeast 134.8*.
`COc1ccc(O)c(/C=N/NC(=O)c2ccc(CSc3nc(C)cc(C)n3)cc2)c1` gave FadD28 FP inh 0.5, PrP 5UTR inh 19.0, TcdB GH inh 0.4 and PfHsp40 yeast 51.9*.
COc1cccc(/C=N/Nc2nc(C)cc(=O)[nH]2)c1OC was read as FadD28 FP inh 13.3*, PrP 5UTR inh -19.2, TcdB GH inh -3.3, BioA inh 0.7 and PfHsp40 yeast 0.7.
C[C@@H]1CN([C@@H](C)CO)C(=O)Cc2cc(NC(=O)C3CC3)ccc2O[C@H]1CN(C)S(C)(=O)=O was read as TcdB GH inh 0.2 and BioA inh 1.2.
For CNC[C@H]1OCCCC[C@H](C)Oc2ccc(NC(=O)c3ccncc3)cc2C(=O)N([C@@H](C)CO)C[C@@H]1C the results were TcdB GH inh -7.5 and BioA inh -6.2.
O=C(C[C@@H]1C[C@@H]2c3cc(NC(=O)Nc4ccccc4F)ccc3O[C@@H]2[C@H](CO)O1)NC1CCCC1 was read as TcdB GH inh -0.6 and BioA inh -2.0.
For COc1ccc(NS(=O)(=O)c2ccc3c(c2)Cc2ccccc2-3)cn1 the results were FadD28 FP inh -2.2, PrP 5UTR inh -29.4 and PfHsp40 yeast 28.3*.
For CCNC(=S)Nc1ccc(C)c(S(=O)(=O)Nc2ccccc2OC)c1 the results were FadD28 FP inh 0.3, PrP 5UTR inh -9.1, TcdB GH inh 1.7 and PfHsp40 yeast 105.9*.
Screening CCCc1cc(-c2n[nH]c(=S)n2-c2cccc(C)c2)cs1 returned FadD28 FP inh -4.0, PrP 5UTR inh -23.2, TcdB GH inh 1.1, BioA inh 4.7 and PfHsp40 yeast 67.7*.
`COc1ccc(NC(=O)CSCC(=O)N(C)CC(=O)Nc2ccc(Cl)c(C(F)(F)F)c2)cc1` gave FadD28 FP inh -4.7, PrP 5UTR inh -22.0, TcdB GH inh -0.9, BioA inh 3.3 and PfHsp40 yeast 0.4.
For CC=Cc1ccc2n(c1=O)C[C@H]1[C@H](CO)[C@@H](C(=O)NCc3ccc4c(c3)OCO4)[C@@H]2N1C(=O)C1CC1 (mixture of isomers) the results were TcdB GH inh -4.6 and BioA inh -1.8.
COc1ccc(C(=O)NCCc2c[nH]c3ccccc23)cc1S(=O)(=O)N1CCOCC1 was read as FadD28 FP inh 8.4*, PrP 5UTR inh -16.7, BioA inh -1.2 and PfHsp40 yeast 2.7.
Screening COC(=O)C1=C(C)N(C)C(=O)NC1c1cc2c(cc1[N+](=O)[O-])OCO2 (centres undefined) returned FadD28 FP inh 0.7, PrP 5UTR inh -21.4, TcdB GH inh -0.2 and PfHsp40 yeast 34.8*.
For C[C@@H]1CN([C@@H](C)CO)C(=O)Cc2cc(N(C)C)ccc2O[C@H]1CN(C)S(=O)(=O)c1ccccc1 the results were TcdB GH inh -2.7 and BioA inh 2.1.
Screening O=C(Nc1nnc(-c2cccs2)o1)c1cccc(F)c1 returned FadD28 FP inh -2.0, PrP 5UTR inh -15.6, TcdB GH inh 0.4, BioA inh 0.4 and PfHsp40 yeast 6.0.
For O=C(Nc1nnc(-c2cccs2)o1)c1cccc(Oc2ccccc2)c1 the results were FadD28 FP inh -1.2, PrP 5UTR inh -41.6, TcdB GH inh 0.9, BioA inh 1.3 and PfHsp40 yeast 500.1*.
`CCC(=O)Nc1ccc2c(c1)C(=O)N(C)C[C@H](OC)[C@@H](C)CN(C(=O)c1cccnc1)[C@H](C)CO2` gave TcdB GH inh -0.6 and BioA inh -1.8.
O=C(CSc1ccc(-c2ccccn2)nn1)NCc1ccc(F)cc1 was read as FadD28 FP inh -0.2, PrP 5UTR inh -15.6, TcdB GH inh -0.2 and PfHsp40 yeast 247.5*.
Screening CC(=NNC(=S)N1CC2CCC(CC2)C1)c1ccncn1 returned FadD28 FP inh -1.0, PrP 5UTR inh 20.8, TcdB GH inh 1.2 and PfHsp40 yeast 97.8*.
Cc1ccc(S(=O)(=O)N2CC(CO)=CCC2c2ccccc2)cc1 (centres undefined) was read as TcdB GH inh 25.5*.
COc1cc(/C=C2\CCCc3c2nc2ccccc2c3C(=O)O)cc(Br)c1O was read as FadD28 FP inh 12.3*, PrP 5UTR inh -13.2, TcdB GH inh -18.9, BioA inh 0.2 and PfHsp40 yeast -0.6.
Screening O=C(NNC(=S)NCc1ccccc1)c1cccnc1 returned FadD28 FP inh -1.0, PrP 5UTR inh -21.8, TcdB GH inh -0.2, BioA inh 0.3 and PfHsp40 yeast -0.8.
